The full ranking holds about 39,000 sequences; the median of “fluorescence intensity (a.u.)” is about 4,300, and the highest 2% start at about 39,000. What follows is part of a selection rich in the highest values, with near analogues and random picks from the rest.

The values that follow come from PMC7819943, “Rice protein-binding microarrays: a tool to detect cis-acting elements near promoter regions in rice”.

The target of the assay is T1, OsSMF1 (Oryza sativa, UniProt Q6ZLB0 1-436).
T1 sequence: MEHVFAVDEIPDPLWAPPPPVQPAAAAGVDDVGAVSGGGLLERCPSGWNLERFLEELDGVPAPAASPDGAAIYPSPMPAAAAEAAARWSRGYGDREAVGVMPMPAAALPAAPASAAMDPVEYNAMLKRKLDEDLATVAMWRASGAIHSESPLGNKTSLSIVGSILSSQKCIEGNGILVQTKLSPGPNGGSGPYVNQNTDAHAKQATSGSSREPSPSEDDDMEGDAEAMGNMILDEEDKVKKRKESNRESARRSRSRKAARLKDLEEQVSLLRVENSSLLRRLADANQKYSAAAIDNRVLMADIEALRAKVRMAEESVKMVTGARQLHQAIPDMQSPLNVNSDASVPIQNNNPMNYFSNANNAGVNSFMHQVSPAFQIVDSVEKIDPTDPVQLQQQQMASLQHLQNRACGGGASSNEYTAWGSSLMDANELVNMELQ
The assay is described as follows: protein-binding microarray (RPBM); PBS, 2% BSA, 51.3 ng/ul salmon testes DNA, 50 uM zinc acetate, 200 nM TF, 25 C, 1 h; high values mean tight binding. The settings on record: protein: recombinant; tags: N-terminal polyhistidine and DsRed monomer fusion (pET32a); chain copies: 2; label: CyDye5-dUTP incorporated in the synthesized complementary strand; 3' TTTTT single-stranded linker to array surface; dsDNA, one strand shown. The gist of the method:
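The binding signal is fluorescence intensity per feature, in arbitrary units, read on an Axon 4000B scanner. Polyhistidine- and DsRed-tagged transcription factors (N-terminal fusions) from E. coli BL21-CodonPlus were purified on Ni–NTA and applied at 200 nM for 1 h at 25 °C to a double-stranded, BSA-blocked custom Agilent array in buffer with 50 µM zinc acetate.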
Consider “CTTCAGGGTCTAGTCTTTTCAAACCATCGGAGTTATCGTCCGGAGTCACCTAGTGCAG”, for which the binding signal was 3530 fluorescence intensity (a.u.).

As to “ACTTGCCACGGTGCCGCCTAACAGGCAGCCGTACCTGCCTCGGAGTCACCTAGTGCAG”, the binding signal is 3320 fluorescence intensity (a.u.).

In the case of “TCCGTGCTACAGCTAGCTACAGATATGTAGTCCGTCATTCCGGAGTCACCTAGTGCAG”, the binding signal was 45200 fluorescence intensity (a.u.).

Take “GACGACCTTGGCACCCAGCTTCCGTCACTCGCTCGCCGCGCGGAGTCACCTAGTGCAG”: the binding signal is 3220 fluorescence intensity (a.u.).

For “ATCTTGCCGAAGTTGTTGGTGACGAAGTCGAGGCTGCCGACGGAGTCACCTAGTGCAG”, the binding signal was 3180 fluorescence intensity (a.u.).

With “TACTTAGCTAGCTAATCGCGTTGCTCTTTCTCGTACTATACGGAGTCACCTAGTGCAG”, the binding signal is 20400 fluorescence intensity (a.u.).

As to “CGAATCTTTTGAGCCTAATTAATCTATCATTAGCACATGTCGGAGTCACCTAGTGCAG”, the binding signal was 3170 fluorescence intensity (a.u.).

“ATCTCTAAACACCAAATTTGACACCGATCCACGTGCACACCGGAGTCACCTAGTGCAG”: the binding signal was 7210 fluorescence intensity (a.u.).

On to “ATGTTTGAGCATGCAGCAAAGACAGATCTAACACTCAAGCCGGAGTCACCTAGTGCAG”, for which the binding signal is 3970 fluorescence intensity (a.u.).

“TACTTCTACCTACCTTACCAAGTCCTGACAGTTACAACGTCGGAGTCACCTAGTGCAG”: the binding signal is 55400 fluorescence intensity (a.u.).

For “AAATACGGAGAGAAGAAGGCTCACTAAGCGCGCTTACTATCGGAGTCACCTAGTGCAG”, the binding signal is 42500 fluorescence intensity (a.u.).

On to “TTTGTGGTTGGAGGTTATGAATCATACTCGAGGCATAGTTCGGAGTCACCTAGTGCAG”, for which the binding signal is 22000 fluorescence intensity (a.u.).

On to “TCTTCCTCAAAGTAAAATAGAAGCTAGGGCTAAGAGCCCACGGAGTCACCTAGTGCAG”, for which the binding signal is 65100 fluorescence intensity (a.u.).

For the sequence “TTTATTAATATATATATATATATATATATATATATATATACGGAGTCACCTAGTGCAG”, the binding signal is 7400 fluorescence intensity (a.u.).

As for “TTTAGATGGCGGTTTTGGCTGACGTGGCGTCTACGTGACGCGGAGTCACCTAGTGCAG”, the binding signal was 30700 fluorescence intensity (a.u.).

Consider “ATTTATATTTTAAAATATACTTTTATATGACACTAATTTTCGGAGTCACCTAGTGCAG”, for which the binding signal was 3170 fluorescence intensity (a.u.).

Take “CCACATGTCAGGATGCCACGTCATCTCTCTTTCCCCTCTTCGGAGTCACCTAGTGCAG”: the binding signal was 33600 fluorescence intensity (a.u.).

Take “CCCTAGTCTCCTCCCTTGTACATAGGCAAATCCATACGCACGGAGTCACCTAGTGCAG”: the binding signal is 3640 fluorescence intensity (a.u.).

Turning to “CACAACCACAAGGTTGTCATTACCTCTATCATCGGTGTAACGGAGTCACCTAGTGCAG”, the binding signal was 3380 fluorescence intensity (a.u.).

In the case of “CAGGTGTGTCCATTGAATTGAATTGAATTGAAACTATTGACGGAGTCACCTAGTGCAG”, the binding signal was 60900 fluorescence intensity (a.u.).

On to “TCAAGGACCTCGTCATCCTCTCAGGTAACACACTTTCCCTCGGAGTCACCTAGTGCAG”, for which the binding signal was 3780 fluorescence intensity (a.u.).

“GGAGGTGGGGATGGTGGGAGGTTTTGGTTTGGTAAAATAGCGGAGTCACCTAGTGCAG”: the binding signal was 4910 fluorescence intensity (a.u.).

Regarding “CATGTACACACCCACAGTCATCTGCTCATGTTTTCACGGTCGGAGTCACCTAGTGCAG”, the binding signal was 3630 fluorescence intensity (a.u.).

For the sequence “TACTTTATATAGATGTTCAAACATTCGATATGACATGCTGCGGAGTCACCTAGTGCAG”, the binding signal is 45300 fluorescence intensity (a.u.).

Regarding “TGTTGCTCGGCCAAACGTACACACAGTTCGTTATATATCGCGGAGTCACCTAGTGCAG”, the binding signal was 12100 fluorescence intensity (a.u.).

In the case of “TCCATTGCATATAATTCAATTCATCGAAATCATGACATTTCGGAGTCACCTAGTGCAG”, the binding signal was 46400 fluorescence intensity (a.u.).

“TCCCAATTGACTAGAGGATGCTTCAGAGATGAAAACATGGCGGAGTCACCTAGTGCAG”: the binding signal was 3190 fluorescence intensity (a.u.).

For the sequence “GTCCTCATCCTAGGTAAAATAACCACGTCATCTCACAGGTCGGAGTCACCTAGTGCAG”, the binding signal was 20700 fluorescence intensity (a.u.).

With “GCCATTGATGACAAAGACAACCTGGAAGATTACTGTTGCACGGAGTCACCTAGTGCAG”, the binding signal is 64300 fluorescence intensity (a.u.).

For the sequence “TCCAAGAAAGTGACCAAGCAAATGACGCAAGTGGTGCACGCGGAGTCACCTAGTGCAG”, the binding signal is 40200 fluorescence intensity (a.u.).

On to “CCATTCCCAAAAGCAAAGCGAACCTAAGCTCGCTTCGTCTCGGAGTCACCTAGTGCAG”, for which the binding signal is 21000 fluorescence intensity (a.u.).

Regarding “TTTAATTATATTATCACTGACATGTGGGTCCCACTATATGCGGAGTCACCTAGTGCAG”, the binding signal is 4330 fluorescence intensity (a.u.).

With “GCGCCGTCGTCGTCGCTGCCGTGGCGCCGCCGCGGCCACCCGGAGTCACCTAGTGCAG”, the binding signal is 6800 fluorescence intensity (a.u.).

“ATTTTATTGCCACATAAGCGCCACGTCAATGCCACGTGGGCGGAGTCACCTAGTGCAG”: the binding signal is 56000 fluorescence intensity (a.u.).

In the case of “TTCTATTCTCCCAAAATTCCTATAGAACGAGATATTCCATCGGAGTCACCTAGTGCAG”, the binding signal is 22200 fluorescence intensity (a.u.).

As to “GCAGCATAGTTAGCTTTATATCTGTTTTACGTCATCACCACGGAGTCACCTAGTGCAG”, the binding signal is 6330 fluorescence intensity (a.u.).

With “GAAAGTGGACGCGCGCGGTCTGGCGTCACCTGGGCCGAAACGGAGTCACCTAGTGCAG”, the binding signal is 3320 fluorescence intensity (a.u.).

Turning to “CTTGTGGCCGGCGCAGCCGCCGCACCCCTCCGACGTGTTCCGGAGTCACCTAGTGCAG”, the binding signal is 5380 fluorescence intensity (a.u.).

With “AGTCCAAGAGCGTGACGCATGTTCGGTACCACGCGCACAACGGAGTCACCTAGTGCAG”, the binding signal is 4740 fluorescence intensity (a.u.).

Regarding “TCTTCATGTAGTCAGCATACATCTGTCACAGCCACAGACACGGAGTCACCTAGTGCAG”, the binding signal was 4480 fluorescence intensity (a.u.).

As to “TTCTTTCATCAATTACTAGGCCTAGATGGGTAATTTTGGTCGGAGTCACCTAGTGCAG”, the binding signal is 3200 fluorescence intensity (a.u.).

In the case of “AAATGCTGACTGGACTGCCACGTGTACGCCACGTAGACCACGGAGTCACCTAGTGCAG”, the binding signal is 45400 fluorescence intensity (a.u.).

Consider “GAGTTGTGACTGTGAGGCACACCAATGGCGGCCCATGGATCGGAGTCACCTAGTGCAG”, for which the binding signal was 3740 fluorescence intensity (a.u.).
